The values that follow come from PubChem BioAssay (NCI).

Values joined by “and” are separate entries in the source; they are usually repeats but may differ in a detail not shown here. Identical values can stand only once. This is part of a sample that, as a whole, favours compounds with a hit. Of some 83,000 tested, about 20% had one in any assay.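 How to read the values: 0–100, growth inhibition (40 = 60% inhibited); 0, no net growth; -100 to 0, cell death (-40 = 40% of starting cells died; -100 = all dead).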 Active and inactive are the calls of the source. How the source made its calls: active means growth percent below 10; inactive means the rest.

The subject of the test is MDA-MB-468 breast. As to the kind of experiment: NCI-60 one-dose screen, 48 h (100 = growth as untreated, 0 = no growth, -100 = all killed). The settings on record: 10 µM unless noted.
As to `COC(=O)[C@@]12OC[C@]34[C@H]([C@@H](O)[C@@H]1O)[C@@]1(C)[C@H](O)C(=O)C=C(C)[C@@H]1C[C@H]3OC(=O)C(OC(C)=O)[C@@H]24` (some centres not stated), the growth is -11.6% (active). The same measure for `C=C(C)[C@@H]1CC[C@]2(CO)CC[C@]3(C)[C@H](CC[C@@H]4[C@@]5(C)CC[C@H](NCO)C(C)(C)[C@@H]5CC[C@]43C)[C@@H]12`: -74.8% (active). For `COCCOCCOCc1n(Cc2ccc3ccccc3c2)c2ccccc2[n+]1Cc1ccc2ccccc2c1` the value was -20.6% (active); for `COc1ccc(CCN(C)CCCC(C#N)(c2ccc(OC)c(OC)c2)C(C)C)cc1OC` (configuration not stated), 97.9% (inactive) and 89.5% (inactive); for `N#Cc1ccc(-n2nnc3ccccc32)cc1C#N`, 99.5% (inactive). For `CCc1ccc(-c2nnc(COc3ccc(-c4nc5cc(Cl)c(Cl)cc5[nH]4)cc3OC)o2)cc1` the value was 76.4% (inactive). As to `N#Cc1c(-c2cccs2)cc(-c2cnccn2)nc1SCC(=O)N/N=C/c1ccc(Cl)cc1`, the growth is 108% (inactive). For `Cc1ccc2c(-n3nc(C#N)c(C#N)c3N)cc(=O)[nH]c2c1` the value was 92.6% (inactive). The same measure for `COc1cc(/C=C2/C=C(c3ccc(C(C)(C)C)cc3)N(CCc3ccc(S(N)(=O)=O)cc3)C2=O)cc(OC)c1OC`: 55.6% (inactive); for `O=C1Nc2ccccc2C12C=C(c1ccccc1)Nc1c2c(-c2ccccc2)nn1-c1ccccc1` (configuration not stated): 105% (inactive); for `Clc1ccc(-c2noc(/C=C\c3ccccc3)n2)cc1`: 97.7% (inactive). For `CN1CCN(CCCN2c3ccccc3Sc3ccc(Cl)cc32)CC1` the value was -0.133% (active) and 70.8% (inactive); for `CCOC(=O)C/C(=N\Nc1cc(=O)[nH]c2ccc(Cl)cc12)C(=O)OCC`, 98.6% (inactive). Turning to `N#Cc1c(N)c(C(=O)c2ccc3c(c2)OCCO3)n2c1CCCC2`, the growth is 35.5% (inactive). The same measure for `COc1ccc(Br)c(C=O)c1`: 84.5% (inactive); for `COc1cccc2c(=O)c3c(sc12)c(NCCN(C)C)nc1ccccc13`: 12.7% (inactive); for `CC(=O)c1ccc(Nc2nccc(-c3ccc4ccccc4c3)n2)cc1`: 76.8% (inactive). As for `Cc1ccc(-c2cc3nc(C(Cl)Cl)nc(-c4ccccc4)n3n2)cc1`, the growth is -16.4% (active). For `CN1CCN(c2ccc(Nc3nc(NCCCNS(=O)(=O)c4ccc(F)cc4)c4sccc4n3)cc2)CC1` the value was 25.9% (inactive); for `Fc1ccccc1/C=C(/C1=NCCN1)n1cnc2ccccc21`, 98.1% (inactive); for `O=C(c1ccc(Cl)cc1Cl)N1CCOCC1`, 99.5% (inactive). Turning to `Clc1ccc(C2=NN(c3ccc(Cl)cc3)C(c3cccc(Nc4ccnc5cc(Cl)ccc45)c3)C2)cc1` (configuration not stated), the growth is 78.2% (inactive).

As for `CSc1cccc([N+](=O)[O-])c1`, the growth was 94.1% (inactive). The same measure for `Cc1c(Cn2c(C)nc3c(C(=O)O)cc(N4CCOCC4)cc32)cccc1C(F)(F)F`: 104% (inactive). On to `O=C(CSc1nc2ccccc2[nH]1)c1ccc(N2CCOCC2)cc1`, for which the growth was 87.6% (inactive). In the case of `Clc1ccc2[nH]cc(-c3nc(-c4c[nH]c5ncccc45)cs3)c2c1`, the growth was 45.2% (inactive). On to `CCOC(=O)c1cnc2c(C)cccc2c1Nc1ccc(C(C)=O)cc1`, for which the growth is -71.2% (active).
